Compound activity as filed in PubChem.
TDP1 block = inhibitors of human tyrosyl-DNA phosphodiesterase TDP1; recombinant TDP1, AlphaScreen DNA substrate cleavage; Potency, µM (doses to about 130 µM), for inactives: top-dose activity change, negative = inhibition, actives largely listed as inhibitors; Q9NUW8; 350,000 tested, 0.28% active; also: potency is read from the fitted curve at half-maximal effect; % is scaled to controls: 0 for no effect and ±100 for the full control effect; nearly all actives have a fitted effect of over 40% in size
Target sequence (Q9NUW8 whole entry, looked up): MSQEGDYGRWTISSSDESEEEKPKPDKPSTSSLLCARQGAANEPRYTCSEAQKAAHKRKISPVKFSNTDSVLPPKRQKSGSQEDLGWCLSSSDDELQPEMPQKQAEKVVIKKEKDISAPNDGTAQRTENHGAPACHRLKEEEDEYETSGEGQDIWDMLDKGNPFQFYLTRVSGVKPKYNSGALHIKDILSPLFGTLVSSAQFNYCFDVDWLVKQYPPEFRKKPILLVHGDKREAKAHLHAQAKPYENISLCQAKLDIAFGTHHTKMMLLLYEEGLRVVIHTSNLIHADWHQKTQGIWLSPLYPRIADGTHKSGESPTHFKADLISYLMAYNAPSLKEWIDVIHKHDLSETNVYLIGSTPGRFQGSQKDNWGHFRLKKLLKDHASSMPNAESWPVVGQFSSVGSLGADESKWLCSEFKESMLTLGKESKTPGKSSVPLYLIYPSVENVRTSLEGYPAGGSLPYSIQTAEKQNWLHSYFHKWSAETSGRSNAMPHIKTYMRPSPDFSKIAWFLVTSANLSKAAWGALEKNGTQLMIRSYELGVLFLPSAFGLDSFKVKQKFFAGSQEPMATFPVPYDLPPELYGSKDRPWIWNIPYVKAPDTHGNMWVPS
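Recombinant human Tdp1 (E. coli-expressed, 1 nM final) preincubated with compounds 15 min at room temperature, then 5'-biotin/3'-phosphotyrosine-FITC DNA substrate (15 nM final) added for 5 min. AlphaScreen beads (10 ug/ml final) added 10 min; cleavage lowers signal.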
TDP1 cell CPT = growth inhibition of DT40 Tdp1-/-;hTDP1 cells with camptothecin (screen for TDP1 inhibitors); chicken DT40 Tdp1-/-;hTDP1 cells + 20 nM CPT, ATP luminescence, 48 h; Potency, µM (top dose mostly 46.2 µM), for inactives: top-dose activity change, negative = growth inhibition, usual class: inhibitors; 420,000 tested, 12% active; AID 686979; also: potency is read from the fitted curve at half-maximal effect; % is scaled to controls: 0 for no effect and ±100 for the full control effect; nearly all actives have a fitted effect of over 55% in size
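Chicken DT40 Tdp1-/- cells complemented with human TDP1, 400 cells/well, exposed to compounds plus 20 nM camptothecin for at least 48 h at 37 C; viability read as ATP content by CellTiter-Glo luminescence.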
IL-1B inflam inh = inhibitors of inflammasome signaling (IL-1 beta secretion). THP-1 LPS/ATP IL-1B secretion, AlphaLISA, 16 h; hits give low values. activity change, % at 57.5 µM. AID 743279. 360,000 tested, 4.7% active; in the data active = activity change below about -50%; inconclusive = mostly about -30% to -49%; also: % is scaled to controls: 0 for no effect and ±100 for the full control effect
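Secreted IL-1B measured by AlphaLISA bead assay after 16 h compound exposure of THP-1 cells; compounds (final up to 57.5 uM) added 1 h before LPS (250 ng/mL) and ATP (1.25 mM) stimulation; lower signal means less secretion.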
TGFb inhibitor = inhibitors of TGF-b signaling | HepG2 CAGA-GFP TGF-b/SMAD3 reporter, GFP fluorescence, 18 h; TGF-beta stimulated, 500 pg/mL final | Potency, µM (top dose mostly 46.1 µM), without a hit: at the highest dose activity, negative = inhibition, usual class: inhibitors | 410,000 tested, 1.2% active | AID 588855; also: potency is read from the fitted curve at half-maximal effect; % is scaled to controls: 0 for no effect and ±100 for the full control effect; nearly all actives have a fitted effect of over 65% in size
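Read-out: total well GFP (ex488/em500-530) summed from mean per-cell fluorescence. Cells: HEPG2 CAGA-GFP, 1% FBS DMEM, 18 h at 37 degrees C with 500 pg/mL final TGF-beta. Unstimulated wells served as the full-inhibition control; stimulated DMSO wells = 0%.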
HepG2 viability = HepG2 cytotoxicity, counter-screen for TGF-b inhibitors. HepG2 CAGA-GFP viability, ATP luminescence, 18 h. Potency, µM (doses to about 46.1 µM), for inactives: at the top dose activity change, negative = cytotoxicity, hits mostly cytotoxic. 410,000 tested, 0.76% active; also: potency is read from the fitted curve at half-maximal effect
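HepG2 CAGA-GFP cells (1000/well, DMEM with 1% FBS) received compound, then TGF-beta at 500 pg/mL final, and were incubated 18 hours at 37 degrees C. Viability was read by CellTiter-Glo luminescence. Media-only wells were set as complete cell-killing and DMSO as no toxicity.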
DT40 TDP1 no CPT = qHTS for Inhibitors of human tyrosyl-DNA phosphodiesterase 1 (TDP1): qHTS in cells in absence of CPT | DT40 Tdp1-/- hTDP1 cells, no CPT, ATP luminescence, 48 h | AID 686978, 2013 | 420,000 tested, 15% active | Potency, µM (series often up to 46.2 µM), inactives show at the highest dose activity change, negative = growth inhibition, most hits filed as inhibitors; also: potency is read from the fitted curve at half-maximal effect; % is scaled to controls: 0 for no effect and ±100 for the full control effect; nearly all actives have a fitted effect of over 55% in size
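No-CPT arm: Tdp1-/-;hTDP1 DT40 cells (400/well) plus compounds, incubated ≥48 hr at 37 °C. Readout CellTiter-Glo luminescence.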
An asterisk follows results filed as active; ? = inconclusive; . = no result shown; [ ] = remark or other dose. An excerpt weighted towards active compounds, which were near 18% of everything screened. Unless noted, calls follow the shape of the dose curve; as a rule, active = well fitted curve in the direction sought with a large enough effect; inconclusive = small, poorly fitted or top-dose-only effect, or another doubt; inactive = no such curve, though single readings can be large; an effect the other way counts as inactive or inconclusive.

SMILES	TDP1 block	TDP1 cell CPT	IL-1B inflam inh	TGFb inhibitor	HepG2 viability	DT40 TDP1 no CPT
CC(=O)OC1CN2CCC1CC2 (stereo unspecified)	6.2%	0.5%	.	.	.	-5.9%
CN(C)CCNC(=O)C(=O)NCC1OCCCN1S(=O)(=O)c1cccs1 (stereo unspecified)	0.0%	-3.3%	7.4	?	-3.0%	2.4%
Cc1ccc(OCC(=O)N2CCN(CCc3ccncc3)CC2)cc1	4.7%	-18.3%	.	-4.0%	-8.0%	-9.1%
S=C(NCCc1ccccc1)N1Cc2cc(-c3ccccc3)ccc2-n2nncc2C1	.	?	-3.5	?	-0.7%	?
C[C@@H]1O[C@H](O[C@@H]2CC[C@@]3(C=O)[C@H]4CC[C@@]5(C)[C@@H](C6=CC(=O)OC6)CC[C@@]5(O)[C@@H]4CC[C@]3(O)C2)C[C@H](O)[C@@H]1O	9.7%[21 µM]	.	.	.	.	.
N#CC(C#N)=NNc1ccc(S(=O)(=O)N2CCCC2)cc1	5.3%	?	-26.0	?	-0.5%	16.4µM*
c1ccc(P(c2ccccc2)c2ccccn2)cc1	.	5.17µM*	27.7	-22.9%	10.1%	5.17µM*
C=C(C)CN1CC[C@@]23c4c5ccc(O)c4O[C@H]2c2[nH]c4ccccc4c2C[C@]3(O)[C@@H]1C5	14.3%	-104.8%	.	.	.	26.6µM*
CN(C)NC(=O)CCC(=O)O	3.1%	.	.	.	.	.
Cc1ccc(OCC(=O)N2CCN(Cc3ccc4c(c3)OCO4)CC2)cc1C	-1.2%	-6.3%	-7.7	-0.4%	-15.9%	-27.3%
O=C(NCc1c(-n2cccc2)sc2c1CCCC2)Nc1cccc(C(F)(F)F)c1	11.4%	4.11µM*	.	-17.6%	-1.5%	4.11µM*
CC(=O)OO	2.1%	-22.6%	.	.	.	-9.4%
O=P(Oc1ccccc1)(Oc1ccccc1)C(O)c1ccccc1 (stereo unspecified)	-2.7%	-19.7%	7.7	5.9%	0.6%	-0.1%
S=P(NCCNP(=S)(N1CC1)N1CC1)(N1CC1)N1CC1	.	-58.9%	8.0	5.4%	-2.7%	1.3µM*
NC1=NC(=O)N2CC12 (stereo unspecified)	.	?	-5.8	-6.0%	-4.9%	?
CC(C)(O)/C=C/C(=O)[C@](C)(O)C1[C@H](O)C[C@@]2(C)C3CC=C4C(C=C(O[C@@H]5O[C@H](CO)[C@@H](O)[C@H](O)[C@H]5O)C(=O)C4(C)C)[C@]3(C)C(=O)C[C@]12C (stereo partly specified)	1.1%	?	10.2	-15.9%	5.6%	?
COC(=O)c1ccc(N2C(=O)CC(N3CCC(O)(c4ccc(Br)cc4)CC3)C2=O)cc1 (stereo unspecified)	2.8%	?	17.8	-11.5%	5.6%	-15.6%
CC(C)Nc1ccc(Nc2ccccc2)cc1	3.6%	6.51µM*	-94.7*	?	-102.8%	6.51µM*
N#CSCC(=O)N1c2ccccc2CCc2ccccc21	5.4%	5.8µM*	-51.2*	25.1µM*	-21.7%	7.31µM*
C=CCN1C[C@H](C)N([C@@H](c2ccccc2)c2ccc(C(=O)N(CC)CC)cc2)C[C@H]1C	8.3%	3.5%	.	.	.	-13.4%
COc1ccc(-n2nnnc2C(c2cccc3ccccc23)N2CCC3(CC2)C(=O)NCN3c2ccccc2)cc1 (stereo unspecified)	.	-92.6%	?	?	-1.9%	9.2µM*
Cc1ccc2nc3sc(=O)sc3nc2c1	20.0%	.	.	.	.	.
CCOP(=S)(OCC)O/N=C(\C#N)c1ccccc1Cl	-10.2%	.	.	.	.	.
CC(C)OC(=O)Nc1cccc(Cl)c1	10.9%[56.1 µM]	-1.3%	.	.	.	2.8%
CCN(N=O)C(N)=O	7.6%	.	.	.	.	.
SMILES	TDP1 block	TDP1 cell CPT	IL-1B inflam inh	TGFb inhibitor	HepG2 viability	DT40 TDP1 no CPT
c1ccc2oc(-c3ccc4c(c3)CNCc3cnnn3-4)cc2c1	.	?	-0.9	-11.7%	-70.0%	?
CC(NCc1ccc(Cl)cc1)C(O)c1ccccc1 (stereo unspecified)	1.0%	0.9%	-5.0	-11.9%	-50.2%	-13.8%
CN1CCN(c2ncc3ncc(=O)n(C)c3n2)CC1	.	-8.8%	.	.	.	23.5%
O=C1/C(=C/c2ccc([N+](=O)[O-])cc2)N2CCC1CC2	10.8%	?	-22.3	0.0%	-37.2%	?
O=C1/C(=C/c2ccccc2)C[C@@]2(O)[C@H]3Cc4ccc(O)c5c4[C@@]2(CCN3CC2CC2)C1O5 (stereo partly specified)	1.8%	3.26µM*	-108.3*	5.62µM*	10µM*	2.59µM*
Cn1c(SCC(=O)Nc2ccccc2F)nc2c([nH]c3ccccc32)c1=O	2.2%	14.6µM*	.	-19.9%	-28.9%	18.4µM*
COc1cccc2c1C(=O)c1c(O)c3c(c(O)c1C2=O)CC(O)(C(C)=NO)CC3OC1CC(N)C(O)C(C)O1 (stereo unspecified)	.	0.206µM*	-97.0*	6.31µM*	2.7%	0.184µM*
O=C1NC(=S)NC(=O)C1=Cc1cccc2cc3ccccc3cc12	-12.7%	5.17µM*	-99.2*	?	-107.9%	2.59µM*
C[C@H](NC(=O)[C@@H](N)Cc1ccc(O)cc1)C(=O)N[C@@H](Cc1ccccc1)C(=O)N[C@@H](Cc1ccccc1)C(N)=O	2.4%	-2.1%[4.12 µM]	.	.	.	-6.0%[4.12 µM]
C=CCN1CC[C@@]23c4c5ccc(O)c4O[C@H]2/C(=N\N=C2/CC[C@@]4(O)[C@H]6Cc7ccc(O)c8c7[C@@]4(CCN6CC=C)[C@@H]2O8)CC[C@]3(O)[C@@H]1C5	13.2%[56.1 µM]	?	.	.	.	29.9µM*
O=[N+]([O-])NC1=NCCN1Cc1ccc(Cl)nc1	18.7%	.	16.6	-0.2%	-5.8%	2.59µM*
CC1(C)C(=O)CCC2C1=CCC1C2CCC2(C)C(O)CCC12 (stereo unspecified)	.	-2.5%	23.0	-19.7%	-0.5%	-6.9%
CCCCOP(=O)(OCCCC)C(O)c1ccc(Br)cc1 (stereo unspecified)	5.6%	23.1µM*	-3.6	?	-25.0%	18.4µM*
Cc1cccc(N=Cc2c(O)n(-c3ccccc3C)c(=O)[nH]c2=O)c1	4.0%	-3.0%	5.6	-5.1%	8.7%	-16.6%
COC(=O)[C@@H]1[C@@H]2C[C@H]3c4[nH]c5cc(OC)ccc5c4CCN3C[C@@H]2C[C@H](OC(=O)/C=C\c2cc(OC)c(OC)c(OC)c2)[C@H]1OC	19.0%[21 µM]	.	.	.	.	.
CN(C)S(=O)(=O)c1cccc(C(=O)N2CCC(C(=O)O)(c3ccccc3)CC2)c1	11.6%	5.5%	-1.1	5.5%	0.1%	-3.6%
Cc1cccc(NC(=O)c2cc3c(=O)n4ccccc4nc3n2C)c1C	3.9%	0.92µM*	.	0.7%	5.5%	0.651µM*
CN(c1ccccc1)S(=O)(=O)c1cccc(C(=O)N2CCN(c3ccccn3)CC2)c1	5.1%	18.4µM*	-11.5	-21.7%	0.7%	16.4µM*
O=C(NCC1=C(c2ccc3ccccc3c2)C[C@@H]2CC[C@H]1N2Cc1ccco1)c1ccncc1	.	?	-8.3	?	-45.9%	?
